# Bioassay records (PubChem BioAssay)
# BRCA1 expr act: qHTS Assay to Identify Small Molecule Activators of BRCA1 Expression; MCF7-BRCA1-FFLuc reporter, luminescence, 48 h; response scale: scaled: vehicle 0%, 10 µM genistein 100%; Potency, µM (series often up to 46.1 µM), for inactives: top-dose activation, actives largely listed as activators; 1.1% of 380,000 active; also: potency is read from the fitted curve at half-maximal effect; nearly all actives have a fitted effect of over 80% in size
#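 Using MCF7 cells harboring a BRCA1 firefly luciferase reporter, plated 2 h before compound pinning, the screen measured luminescence after 48 h incubation. Responses were normalized to DMSO and 10 microM genistein, then fitted for concentration-effect.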
# IL-2 act: qHTS of IL-2 Activators. IL-2 activation reporter assay, cell-based qHTS; stimulated with anti-CD3/CD4/CD28 beads; in transgenic mouse T cells. activation, % (series mostly up to about 46 µM). 0.065% of 360,000 active; in the data active = activation above about 50%; inconclusive = mostly about 30% to 49%; also: 0% is about no effect
#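 Using fluorescent plate cytometry, EGFP and DsRed are detected in transgenic mouse T cells stimulated 18 h at 37 degrees C with antibody-coated beads after 60 min compound pretreatment.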
# mIDH1 inhibitor: qHTS for Inhibitors of mutant isocitrate dehydrogenase 1 (IDH1): qHTS; Potency, µM (doses to about 76.6 µM), for inactives: at the highest dose activity change, negative = inhibition, usual class: inhibitors; IDH1-R132H enzyme, NADPH consumption, diaphorase/resazurin fluorescence; Isocitrate dehydrogenase [NADP] cytoplasmic (Homo sapiens), O75874; 0.093% of 390,000 active; also: potency is read from the fitted curve at half-maximal effect; % is scaled to controls: 0 for no effect and ±100 for the full control effect; nearly all actives have a fitted effect of over 65% in size
# Target sequence (O75874 whole entry R132H, stated change not applied): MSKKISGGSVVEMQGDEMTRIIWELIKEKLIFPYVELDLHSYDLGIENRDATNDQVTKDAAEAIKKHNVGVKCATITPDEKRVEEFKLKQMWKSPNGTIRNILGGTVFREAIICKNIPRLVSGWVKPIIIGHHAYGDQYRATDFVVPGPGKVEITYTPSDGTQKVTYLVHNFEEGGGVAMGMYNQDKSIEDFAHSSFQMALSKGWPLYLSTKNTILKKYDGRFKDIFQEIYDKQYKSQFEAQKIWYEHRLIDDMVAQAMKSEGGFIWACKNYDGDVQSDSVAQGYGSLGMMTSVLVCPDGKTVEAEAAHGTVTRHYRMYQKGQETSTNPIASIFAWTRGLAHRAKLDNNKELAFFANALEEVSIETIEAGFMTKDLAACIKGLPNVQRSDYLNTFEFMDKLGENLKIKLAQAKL
#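 IDH1-R132H (0.5 ug/mL dispensed) in pH 7.5 Tris buffer was preincubated 30 min with compound, then given a substrate mix of 0.016 mM NADPH and 2 mM alpha-KG for 80 min at room temperature; remaining NADPH was read by diaphorase/resazurin fluorescence.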
# rTrxR1 inhibitor: qHTS Assay for Inhibitors of Mammalian Selenoprotein Thioredoxin Reductase 1 (TrxR1): qHTS | 1% of 390,000 active | Thioredoxin reductase 1, cytoplasmic (Rattus norvegicus), O89049 | Potency, µM (titrated, usually from 114 µM), inactives show at the top dose activity change, negative = inhibition, hits mostly inhibitors | recombinant rTrxR1, NADPH fluorescence consumption, selenite substrate; also: potency is read from the fitted curve at half-maximal effect; % is scaled to controls: 0 for no effect and ±100 for the full control effect; nearly all actives have a fitted effect of over 65% in size
#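 Rat TrxR1 (90 nM in the dispensed reagent) was pre-reduced with 400 uM NADPH for 5 min at room temperature, then incubated with compound for 15 min. After 400 uM selenite was added, NADPH fluorescence (Ex 340/Em 450 nm) was followed for 8 min.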
# TrxR1 substrate: qHTS Assay for Substrates of Mammalian Selenoprotein Thioredoxin Reductase 1 (TrxR1): qHTS. Thioredoxin reductase 1, cytoplasmic (Rattus norvegicus), O89049. purified TrxR1 substrate turnover, NADPH consumption readout. Potency, µM (titrated, usually from 114 µM), inactives show at the top dose activity change, negative = substrate turnover. 0.01% of 390,000 active; also: potency is read from the fitted curve at half-maximal effect; % is scaled to controls: 0 for no effect and ±100 for the full control effect; nearly all actives have a fitted effect of over 50% in size
#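 Rat TrxR1, dispensed at 90 nM, was prereduced with 400 uM NADPH (final) for 5 min at ~22 deg C, then incubated with compound 15 min before 400 uM selenite. A first-read NADPH fluorescence drop versus no-compound background flagged substrates.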
# Giardia kill: Small Molecules that selectively kill Giardia lamblia: qHTS | Giardia lamblia trophozoite viability | activity change, % at 7.66 µM, hits read low | 0.15% of 340,000 active; in the data active = activity change below about -80%; inconclusive = between about -30% and that limit;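 also: parasites exposed to compound for two days anaerobically before the ATP read; % is scaled to controls: 0 for no effect and ±100 for the full control effect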
#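 Viability, read as ATP luminescence: trophozoites at 100 cells/well, compound added, 48 hrs anaerobic at 37 deg C, then 15-30 min room-temperature development before reading.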
# Resorufin autofl: qHTS for Inhibitors of mutant isocitrate dehydrogenase 1 (IDH1): Cherrypicks Autofluorescence Interference | 750 tested, under 10 active | Resorufin detection reagent fluorescence interference, cell-free | inhibition of signal, % at 51.2 µM | shares compounds with mIDH1 inhibitor;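 also: 0% = wells with normal resorufin and full inhibition = wells lacking resorufin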
# WT IDH1 inh: qHTS for Inhibitors of mutant isocitrate dehydrogenase 1 (IDH1): Cherrypicks in WT IDH1; shares compounds with mIDH1 inhibitor; WT IDH1 enzyme, NADPH diaphorase/resazurin fluorescence; Potency, µM (doses to about 115 µM), for the others: at the highest dose activity change, negative = inhibition, usual class: inhibitors; 9% of 750 active; AID 623995, 2012;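 also: potency is read from the fitted curve at half-maximal effect; 0% = full WT IDH1 enzyme control and full inhibition = no enzyme wells; nearly all actives have a fitted effect of over 55% in size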
# Target sequence (O75874 whole entry, looked up): as the sequence (O75874 whole entry R132H, stated change not applied) above, with H132R counted along it
# mIDH1 confirm: qHTS for Inhibitors of mutant isocitrate dehydrogenase 1 (IDH1): Confirmation of Cherrypicks. shares compounds with mIDH1 inhibitor. IDH1 R132H enzyme, NADPH diaphorase/resazurin fluorescence. Potency, µM (top dose mostly 76.6 µM), without a hit: top-dose activity change, negative = inhibition, most hits filed as inhibitors. 83% of 750 active; also: potency is read from the fitted curve at half-maximal effect; nearly all actives have a fitted effect of over 50% in size
# The depositor's hits bear a star; ? = inconclusive; . = not tested or not shown; [ ] = dose if it differs, or a comment. This is a sample that favours compounds with a hit; in the whole collection about 2.2% have one here. Unless noted, calls follow the shape of the dose curve; as a rule, active = well fitted curve in the direction sought with a large enough effect; inconclusive = small, poorly fitted or top-dose-only effect, or another doubt; inactive = no such curve, though single readings can be large; an effect the other way counts as inactive or inconclusive.
SMILES,BRCA1 expr act,IL-2 act,mIDH1 inhibitor,rTrxR1 inhibitor,TrxR1 substrate,Giardia kill,Resorufin autofl,WT IDH1 inh,mIDH1 confirm
Cc1ccc(-c2n[nH]c3c2C(c2ccccc2Cl)N(c2ccc(C(=O)O)cc2)C3=O)cc1 (configuration not stated),-8.3%,.,11.2µM*,5.2%,-0.1%,.,-11.5,35.5µM*,7.08µM*
Clc1ccc(-c2csc(NNC3=NCCCCC3)n2)cc1,-13.6%,-0.9,?,-0.6%[57.1 µM],8.9%[57.1 µM],15.2,0.3,?,44.7µM*
O=C(COC(=O)c1ccc(Br)o1)Nc1ncc([N+](=O)[O-])s1,60.1%,-0.8,0.8%,-22.6%,-9.4%,?,.,.,.
CC1CN(C(=O)c2ccc(NS(=O)(=O)c3ccc(C(C)(C)C)cc3)cc2)CC(C)O1 (configuration not stated),-29.8%,5.6,?,9.9%,7.2%,34.1,-8.9,6.6%,35.5µM*
COc1ccc(-c2n[nH]c3c2C(c2ccc(OC)c(OC)c2)N(c2ccccc2)C3=O)cc1 (configuration not stated),-99.2%,-2.3,?,9.4%,0.9%,10.4,9.6,1.9%,20µM*
CC(=O)Nc1c(O)cc(Br)c2nonc12,12.0%,.,.,-30.7%,-2.3%,2.4,.,.,.
Cc1ncc(CO)c2c1Oc1nc(-c3ccccc3F)nc(SCC(=O)N(C)c3ccccc3)c1C2,-32.9%,7.3,52.1µM*,?,?,12.3,-0.5,10.1%,?
Cn1c2ccccc2c(=O)c2c(=O)n(-c3ccccc3)c(C3CCCCC3)nc21,-24.7%,0.3,11.7µM*,6.0%,-2.5%,-1.1,-1.7,25.1µM*,4.47µM*
Cc1ccc(CNC(=O)c2nc(S(=O)(=O)Cc3ccc(C)cc3)ncc2Cl)cc1,.,.,0.0%,?,3.1%,.,.,.,.
COc1ccc(C(=O)Cn2c(=O)n3nc(CCn4nc(C)cc4C)nc3c3cc(OC)c(OC)cc32)cc1,.,.,-9.1%,8.3%[57.1 µM],5.7%[57.1 µM],.,.,.,.
O=C(c1ccc(OCCCc2cnc[nH]2)cc1)C1CC1,.,.,.,-9.8%[57.1 µM],-4.7%[57.1 µM],.,.,.,.
Cc1c(C)c2ccc(O[C@@H]3O[C@H](CO)[C@H](O)[C@H](O)[C@H]3O)cc2oc1=O,2.8%,-1.5,0.0%,4.7%,100.9%,4.3,.,.,.
